This passage reports binding signal results from PMC8384837, “Expanding the binding specificity for RNA recognition by a PUF domain”.

Where a chain is given by its changes, count along the chain named.

Common to all, as to assay: yeast three-hybrid, YBZ-1, SC-Leu-His + 0.5 mM 3-AT, 4 days
Holding throughout (details): tags: N-Gal4 AD-HA kept; label: inside an RPR1-promoter hybrid RNA with tandem MS2 sites; ssRNA

One experiment addresses T1, PUM1 PUF domain R6-RYC (Homo sapiens, UniProt Q14671 828-1176, N1043R;Q1047C).
T1 sequence: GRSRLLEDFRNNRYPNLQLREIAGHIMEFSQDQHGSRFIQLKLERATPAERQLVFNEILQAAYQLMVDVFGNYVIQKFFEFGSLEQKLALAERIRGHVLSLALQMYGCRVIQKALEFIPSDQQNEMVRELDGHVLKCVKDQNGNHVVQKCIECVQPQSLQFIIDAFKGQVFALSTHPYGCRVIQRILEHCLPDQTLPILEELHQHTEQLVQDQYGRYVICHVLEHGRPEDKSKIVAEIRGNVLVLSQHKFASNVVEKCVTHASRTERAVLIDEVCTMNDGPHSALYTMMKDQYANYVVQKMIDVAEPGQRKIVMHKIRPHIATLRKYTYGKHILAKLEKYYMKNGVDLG
Summed up: (§1)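 The interaction score is the logarithmic change in variant frequency from input to selection. It uses log2, with a pseudocount of 1 for absent variants, and frequencies came from PCR-amplified, Illumina-sequenced repeat regions. The libraries were Pumilio-1 PUF domains randomized at the three base-contacting residues per repeat, co-expressed with matching RNA elements in strain YBZ-1 (LexA–MS2 coat fusion, HIS3 reporter). Plating lasted four days on SC-Leu (input) or SC-Leu-His + 0.5 mM 3-AT (selection).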

A further experiment has as its target T2, PUM1 PUF domain R6-SWS (Homo sapiens, UniProt Q14671 828-1176, N1043S;Y1044W;Q1047S).
T2 sequence: T1 sequence with R216S, Y217W, C220S
In a few lines:
as §1

The target of the next experiment is T3, PUM1 PUF domain R6-GWR (Homo sapiens, UniProt Q14671 828-1176, N1043G;Y1044W;Q1047R).
T3 sequence: T1 sequence with R216G, Y217W, C220R
Summed up: as §1

In a further experiment the target is PUM1 PUF domain R8-KHV (Homo sapiens, UniProt Q14671 828-1176, N1122K;Y1123H;Q1126V). Summed up: as §1
Another experiment deals with T4, PUM1 PUF domain R6-VWH (Homo sapiens, UniProt Q14671 828-1176, N1043V;Y1044W;Q1047H).
T4 sequence: T1 sequence with R216V, Y217W, C220H
Summed up:
as §1

In the next experiment the target is PUM1 PUF domain R4-PYD (Homo sapiens, UniProt Q14671 828-1176, N971P;H972Y;Q975D). Summed up: as §1
A further experiment has as its target PUM1 PUF domain R5-LHS (Homo sapiens, UniProt Q14671 828-1176, C1007L;R1008H;Q1011S). Summed up: as §1
The next experiment addresses PUM1 PUF domain R5-RGA (Homo sapiens, UniProt Q14671 828-1176, C1007R;R1008G;Q1011A). In a few lines:
as §1

Another experiment concerns the target PUM1 PUF domain R1-EKK (Homo sapiens, UniProt Q14671 828-1176, S863E;R864K;Q867K). In a few lines:
as §1

As for “GGCUAGAACUAGUGGAUCCCCCGGCGCCCGGCGGCUCGAGCCCGGGUAAGUGUAAAUAGUCUGCAUGCCGCCGGGCGCCAUGCCUGCAGGUCGACUCUAGAAAACAUG”, the binding signal with PUM1 PUF domain R6-RYC was 4.42 log2 enrichment (interaction score); with PUM1 PUF domain R6-SWS, 4.04 log2 enrichment (interaction score); in the experiment with PUM1 PUF domain R6-GWR, 6.56 log2 enrichment (interaction score). As to “GGCUAGAACUAGUGGAUCCCCCGGCGCCCGGCGGCUCGAGCCCGGGUAAGGGUAAAUAGUCUGCAUGCCGCCGGGCGCCAUGCCUGCAGGUCGACUCUAGAAAACAUG”, in the experiment with PUM1 PUF domain R8-KHV, the binding signal is 2.26 log2 enrichment (interaction score). “GGCUAGAACUAGUGGAUCCCCCGGCGCCCGGCGGCUCGAGCCCGGGUAAGCGUAAAUAGUCUGCAUGCCGCCGGGCGCCAUGCCUGCAGGUCGACUCUAGAAAACAUG”: the binding signal with PUM1 PUF domain R8-KHV was 2.09 log2 enrichment (interaction score). With “GGCUAGAACUAGUGGAUCCCCCGGCGCCCGGCGGCUCGAGCCCGGGUAAGUGAAAAUAGUCUGCAUGCCGCCGGGCGCCAUGCCUGCAGGUCGACUCUAGAAAACAUG”, the binding signal with PUM1 PUF domain R6-SWS is 3.49 log2 enrichment (interaction score); with PUM1 PUF domain R6-VWH, 7.07 log2 enrichment (interaction score). As to “GGCUAGAACUAGUGGAUCCCCCGGCGCCCGGCGGCUCGAGCCCGGGUAAGUGUAUAUAGUCUGCAUGCCGCCGGGCGCCAUGCCUGCAGGUCGACUCUAGAAAACAUG”, the binding signal with PUM1 PUF domain R4-PYD is 5.78 log2 enrichment (interaction score). For the sequence “GGCUAGAACUAGUGGAUCCCCCGGCGCCCGGCGGCUCGAGCCCGGGUAAGUGUUAAUAGUCUGCAUGCCGCCGGGCGCCAUGCCUGCAGGUCGACUCUAGAAAACAUG”, the binding signal with PUM1 PUF domain R5-LHS was 5.04 log2 enrichment (interaction score); with PUM1 PUF domain R5-RGA, 1.01 log2 enrichment (interaction score). For “GGCUAGAACUAGUGGAUCCCCCGGCGCCCGGCGGCUCGAGCCCGGGUAAGUGUCAAUAGUCUGCAUGCCGCCGGGCGCCAUGCCUGCAGGUCGACUCUAGAAAACAUG” the same measures were 2.24 log2 enrichment (interaction score) and 2.27 log2 enrichment (interaction score). “GGCUAGAACUAGUGGAUCCCCCGGCGCCCGGCGGCUCGAGCCCGGGUAAGUGCAAAUAGUCUGCAUGCCGCCGGGCGCCAUGCCUGCAGGUCGACUCUAGAAAACAUG”: the binding signal with PUM1 PUF domain R6-GWR was 3.5 log2 enrichment (interaction score). For “GGCUAGAACUAGUGGAUCCCCCGGCGCCCGGCGGCUCGAGCCCGGGUAAGUGUAAAUUGUCUGCAUGCCGCCGGGCGCCAUGCCUGCAGGUCGACUCUAGAAAACAUG”, in the experiment with PUM1 PUF domain R1-EKK, the binding signal is 2.94 log2 enrichment (interaction score).
